RECQ1 helicase – qHTS Assay for Inhibitors of RecQ-Like Dna Helicase 1 (RECQ1) | AID 2549, 2010 | RECQ1 DNA unwinding, red fluorescence kinetic read | Potency, µM (titrated, usually from 57.3 µM), usual class: inhibitors | actives 0.54% (n = 240,000); further: nearly all actives have a fitted effect of over 30% in size
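RECQ1T1 50 nM; forked duplex (20 bp + 30-nt ss tails) 200 nM, ATP 2 mM final; pH 8.0, 2 mM MgCl2, 2.5 ug/ml poly(dI-dC); 15 min compound preincubation; discontinuous kinetic read over 2 h at RT.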
TDP1 inh – qHTS Assay for Inhibitors of Tyrosyl-DNA Phosphodiesterase (TDP1). AID 485290, 2010. actives 0.28% (n = 350,000). recombinant TDP1, AlphaScreen DNA substrate cleavage. Tyrosyl-DNA phosphodiesterase 1 (Homo sapiens), Q9NUW8. Potency, µM (titrated, usually from 130 µM), usual class: inhibitors; further: nearly all actives have a fitted effect of over 40% in size
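Here, a 5' biotin and 3' phosphotyrosine-FITC DNA oligonucleotide reports Tdp1 activity: intact substrate bridges AlphaScreen beads, while cleavage leaves a 3' phosphate and drops signal. All incubations at room temperature.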
JMJD2E inh – qHTS Assay for Inhibitors of Human Jumonji Domain Containing 2E (JMJD2E); Lysine-specific demethylase 4E (Homo sapiens), B2RXH2; JMJD2E catalytic domain, FDH-coupled NADH fluorescence (FDH is formaldehyde dehydrogenase); Potency, µM (top dose mostly 57.1 µM), hits mostly inhibitors; actives 1.6% (n = 230,000); active means well fitted inhibition curve with a large enough effect, not every such curve was filed as active; inconclusive means small, poorly fitted or top-dose-only effect, or another doubt; inactive means no such curve, though single readings can be large or run the other way; further: nearly all actives have a fitted effect of over 50% in size
Target sequence (B2RXH2 1-337 limits assumed): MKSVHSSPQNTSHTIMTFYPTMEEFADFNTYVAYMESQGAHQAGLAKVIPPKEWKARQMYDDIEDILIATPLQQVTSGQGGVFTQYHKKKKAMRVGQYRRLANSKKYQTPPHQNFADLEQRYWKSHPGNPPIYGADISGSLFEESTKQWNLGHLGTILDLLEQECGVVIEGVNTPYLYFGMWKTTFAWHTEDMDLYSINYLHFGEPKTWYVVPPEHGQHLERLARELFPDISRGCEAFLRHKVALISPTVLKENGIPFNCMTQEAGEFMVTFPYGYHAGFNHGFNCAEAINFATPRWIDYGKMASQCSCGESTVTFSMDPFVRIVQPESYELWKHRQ
BLM helicase inh – qHTS Assay for Inhibitors of Bloom's syndrome helicase (BLM). RecQ-like DNA helicase BLM (Homo sapiens), P54132. recombinant BLM DNA unwinding, fluorescence dequenching. Potency, µM (doses to about 56.1 µM), actives largely listed as inhibitors. actives 0.2% (n = 350,000). AID 2528, 2010; further: nearly all actives have a fitted effect of over 35% in size
L3MBTL1 block – qHTS Assay for the Inhibitors of L3MBTL1; Lethal(3)malignant brain tumor-like protein 1 (Homo sapiens), Q9Y468; AlphaScreen L3MBTL1–H3K9me1 peptide binding; Potency, µM (highest dose often 57.1 µM), most hits filed as inhibitors; actives 0.66% (n = 230,000); AID 485360, 2010; further: nearly all actives have a fitted effect of over 60% in size
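L3MBTL1 (50 nM) pre-complexed 30 min with biotinylated H3(1-15)K9me1 peptide (75 nM), then compounds added for 30 min at room temperature; AlphaScreen streptavidin donor/nickel chelate acceptor beads (10 ug/mL final) read after 30 min dark incubation.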
APE1 inh-1 – qHTS Assay for Inhibitors of the Human Apurinic/apyrimidinic Endonuclease 1 (APE1); DNA repair nuclease/redox regulator APEX1 (Homo sapiens), P27695; recombinant APE1, TAMRA/BHQ-2 abasic DNA cleavage fluorescence; Potency, µM (top dose mostly 65.8 µM), most hits filed as inhibitors; actives 0.35% (n = 350,000); AID 2517, 2012; further: nearly all actives have a fitted effect of over 55% in size
Target sequence (P27695 whole entry, looked up): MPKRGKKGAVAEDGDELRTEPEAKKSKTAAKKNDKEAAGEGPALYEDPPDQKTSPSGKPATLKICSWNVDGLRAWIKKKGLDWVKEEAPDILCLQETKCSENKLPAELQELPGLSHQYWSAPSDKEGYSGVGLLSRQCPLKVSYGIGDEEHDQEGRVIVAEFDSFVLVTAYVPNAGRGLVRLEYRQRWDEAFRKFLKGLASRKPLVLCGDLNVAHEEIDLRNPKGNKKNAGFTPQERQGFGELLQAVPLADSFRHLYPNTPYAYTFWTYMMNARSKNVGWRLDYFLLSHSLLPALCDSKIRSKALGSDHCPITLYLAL
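Incision of a quenched TAMRA/BHQ-2 THF abasic-site duplex (50 nM) by 0.75 nM APE1, after 15 min compound preincubation, measured as fluorescence increase over three 60 s reads. Values normalized to buffer, DMSO and NSC13755 control wells.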
APE1 dye cs – Counterscreen for APE1 Inhibitors: Fluorescent Dye Displacement Assay. actives 7% (n = 480). Potency, µM (series often up to 28.5 µM), most hits filed as inhibitors. DNA fluorescent dye displacement counterscreen, fluorescence. AID 2564, 2010. shares compounds with APE1 inh-1;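 further: loss of thiazole orange fluorescence as the dye is displaced from duplex DNA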
Endo IV inh – Counterscreen for APE1 Inhibitors: qHTS Assay for Inhibitors of Endonuclease IV. actives 4% (n = 560). shares compounds with APE1 inh-1. Potency, µM (doses to about 27.1 µM), hits mostly inhibitors. E. coli Endo IV, fluorogenic AP-site DNA cleavage
APE1 inh-2 – Confirmation qHTS Assay for Inhibitors of the Human Apurinic/apyrimidinic Endonuclease 1 (APE1) | actives 44% (n = 750) | purified APE1, fluorogenic abasic-site DNA cleavage | shares compounds with APE1 inh-1 | Potency, µM (series often up to 57.1 µM), hits mostly inhibitors; further: nearly all actives have a fitted effect of over 30% in size
APE1 FP inh – qHTS FP-Based Assay for Inhibitors of the Human Apurinic/apyrimidinic Endonuclease 1 (APE1); actives 7% (n = 480); shares compounds with APE1 inh-1; APE1 binding to TAMRA-labelled double-stranded DNA, fluorescence polarization displacement; Potency, µM (top dose mostly 28.5 µM), usual class: inhibitors; AID 2573, 2010
Numbers stand for hits; [ ] = dose if it differs, or a comment. This excerpt belongs to a sample that is enriched for hits. Unless noted, the call rests on the fitted dose curve; in most records, active means well fitted curve in the direction sought with a large enough effect; inconclusive means small, poorly fitted or top-dose-only effect, or another doubt; inactive means no such curve, though single readings can be large; an effect the other way counts as inactive or inconclusive.

O=C(N/N=C/c1ccc2c(c1)OCO2)c1cc2ccccc2o1 was read as RECQ1 helicase inactive, TDP1 inh 50µM, JMJD2E inh inconclusive, BLM helicase inh inactive, L3MBTL1 block inactive, APE1 inh-1 inconclusive and APE1 inh-2 40µM.
Screening O=C(O)CCCN1C(=O)/C(=C/C=C/c2ccco2)SC1=S returned RECQ1 helicase inactive, TDP1 inh inactive, JMJD2E inh inactive, BLM helicase inh inactive, L3MBTL1 block 0.71µM, APE1 inh-1 inconclusive, APE1 dye cs inactive, Endo IV inh inactive, APE1 inh-2 5µM and APE1 FP inh inconclusive.
CC1CCn2c(nc3cc(C(=O)NCCc4ccccc4)ccc32)C1 (stereo not given) was read as TDP1 inh inactive and BLM helicase inh inactive.
`Cc1c(C)c2c(cc(C)c3c(-c4ccccc4)coc32)oc1=O` gave TDP1 inh inactive and BLM helicase inh inactive.
`Cc1cccc(-n2c(O)c(C=Nc3cc(O)ccc3C)c3ccccc3c2=O)n1` gave RECQ1 helicase inactive, TDP1 inh inactive, JMJD2E inh inactive, BLM helicase inh inactive, L3MBTL1 block inactive and APE1 inh-1 inactive.
`CNc1cc(OC)c(C(=O)N[C@H]2CCN(Cc3ccccc3)[C@H]2C)cc1Cl` gave APE1 inh-1 inactive.
For Cc1nn2c(=O)cc(COC(=O)COc3ccccc3C)nc2s1 the results were TDP1 inh inactive and BLM helicase inh inactive.
For CN(C)CCC=C1c2ccccc2C=Cc2ccccc21 the results were RECQ1 helicase inactive, TDP1 inh inactive, JMJD2E inh inactive, BLM helicase inh inactive, L3MBTL1 block inactive, APE1 inh-1 inactive, Endo IV inh inactive and APE1 inh-2 inactive.
For COc1cccc(N2CCN(C(=O)c3cnn(-c4ccccc4Cl)c3C3CCN(C(=O)OC(C)(C)C)CC3)CC2)c1 the results were TDP1 inh inactive and BLM helicase inh inactive.
Screening CC(=O)Oc1ccc2nonc2c1OC(C)=O returned TDP1 inh inactive.
O=C(O)c1ccc(-c2ccc(/C=C3\NC(=O)N(Cc4ccc(Cl)cc4)C3=O)o2)cc1 was read as RECQ1 helicase inactive, TDP1 inh 13µM, JMJD2E inh inconclusive, BLM helicase inh inactive, L3MBTL1 block inconclusive, APE1 inh-1 inactive and APE1 inh-2 inconclusive.
`Cn1c(=O)oc2cc(S(=O)(=O)CCC(=O)NCc3ccc(Cl)cc3)ccc21` gave TDP1 inh inactive and BLM helicase inh inactive.
CCOC(=O)C1=C(CSc2nc(CC)c(C)cc2C#N)OC(N)=C(C#N)C1c1ccccc1 (stereo not given) was read as RECQ1 helicase inactive, TDP1 inh inactive, JMJD2E inh inactive, BLM helicase inh inactive and APE1 inh-1 inactive.
COc1cc(O)cc2cc3c(c(O)c12)C(=O)CC(C)(O)O3 (stereo not given) was read as RECQ1 helicase inactive, JMJD2E inh inconclusive, BLM helicase inh inactive, APE1 inh-1 inconclusive, APE1 dye cs inactive, Endo IV inh inactive, APE1 inh-2 14µM and APE1 FP inh inconclusive.
[O][C@H]1[C@@H](O)[C@@H](CO)O[C@@H](O[C@@H]2[C@@H]3OC[C@H]2O[C@H](O[C@@H]2[C@@H](O)[C@H](C[C@@H]4[C@@H]5OC[C@H]4O[CH][C@@H]5O)O[C@H](CO)[C@@H]2OS(=O)(=O)O)[C@@H]3OS(=O)(=O)O)[C@@H]1O was read as RECQ1 helicase 4µM, TDP1 inh inactive, BLM helicase inh inconclusive, APE1 inh-1 10µM, APE1 dye cs inactive, Endo IV inh inactive, APE1 inh-2 7.1µM and APE1 FP inh inactive.
For O=C(O)/C(=C\c1ccc(C(F)(F)F)cc1)c1ccc(S(=O)(=O)N2CCCC2)s1 the results were TDP1 inh inactive, L3MBTL1 block inactive and APE1 inh-1 inactive.
Screening O=C(Cn1c(C(F)(F)F)nc2ccccc21)Oc1cccc(C(F)(F)F)c1 returned RECQ1 helicase inactive, TDP1 inh inactive, JMJD2E inh inactive, BLM helicase inh inactive, L3MBTL1 block inactive and APE1 inh-1 inactive.
CCn1c(=O)c(=O)n(CC)c2cc(N3CCCCC3)c(NC(=O)c3cccc(OC)c3)cc21 was read as TDP1 inh inactive and BLM helicase inh inactive.
`O=C(CSc1nc(-c2ccccc2)nc2ccc(F)cc12)Nc1cccc(C(=O)O)c1` gave RECQ1 helicase inactive, TDP1 inh 79µM, JMJD2E inh inactive, BLM helicase inh inactive, APE1 inh-1 inactive and APE1 inh-2 inactive.
For Cc1cc(C)cc(OCCCn2c(-c3ccc(Cl)cc3)nc3ccccc3c2=O)c1 the results were BLM helicase inh inactive.
Cc1ccc(CNC(=O)CSc2ccsc2[N+](=O)[O-])cc1 was read as RECQ1 helicase inactive, TDP1 inh inactive, JMJD2E inh inactive, BLM helicase inh inactive, L3MBTL1 block inactive and APE1 inh-1 inactive.

Assay outcomes as filed in PubChem.
